PubChem BioAssay (Tox21)
Records with an inconclusive call do not appear. Active and inactive are the calls of the source. Unless noted, calls follow the shape of the full dose curve.

Tests used:
[1] = Nuclear factor erythroid 2-related factor 2/antioxidant responsive element (Nrf2/ARE) small molecule agonists: qHTS cell viability counter screen in human keratinocytes (AID 1919968; active = well fitted curve in the direction sought with a large enough effect in the repeat runs; an effect the other way counts as inactive or inconclusive; also: nearly all actives have a fitted effect of over 55% in size)
Procedure, shortened: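 Measured as CellTiter-Fluor fluorescence, this readout tracks cytotoxicity in the same wells as the ARE-luciferase screen. HaCaT reporter cells (1,500/well) received compounds after a 5 h pre-incubation and were exposed for 23 h.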

[2] = Nuclear factor erythroid 2-related factor 2/antioxidant responsive element (Nrf2/ARE) small molecule agonists: luciferase reporter gene qHTS assay in human keratinocytes (AID 1919969); also: nearly all actives have a fitted effect of over 35% in size; also: potency is read from the fitted curve at half-maximal effect
[3] = target: Gonadotropin-releasing hormone receptor (Homo sapiens) (UniProt P30968); assay: Human gonadotropin-releasing hormone receptor (GnRHR) small molecule agonists, calcium flux assay in GnRHR-HEK293 cells (AID 1920063); also: nearly all actives have a fitted effect of over 35% in size
Procedure, shortened: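 Fluorescence kinetics (480 nm excitation, 540 nm emission; 3 min, 1 s steps) report calcium mobilisation in human GnRHR-HEK293 cells in agonist mode. Dye incubation: 1 h, 37 C.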

[4] = target: KiSS-1 receptor (Homo sapiens) (UniProt Q969F8); assay: Human kisspeptin (KISS1R) small molecule agonists, calcium flux assay in KISS1R-HEK293 cells (AID 1920064; active = well fitted curve in the direction sought with a large enough effect in the repeat runs; an effect the other way counts as inactive or inconclusive)
Procedure, shortened: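 Measures KISS1R agonism through calcium-sensitive dye fluorescence in stably transfected HEK293 cells, read for 3 min after pin-tool compound delivery; 15-point titrations in triplicate.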

[5] = G protein-coupled receptor (GPCR) small molecule agonists, calcium flux assay: HEK293 wild type cell line counter screen (AID 1920065)
Procedure, shortened: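 Readout: fluorescence at 480 nm excitation/540 nm emission, sampled at 1 s intervals for 3 min. Cells had been cultured 18 h, then dye-loaded 1 h at 37 C before compound or ATP addition.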

[6] = p53 small molecule agonists, cell-based qHTS assay with human liver microsomes (AID 1963577);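 also: p53 response element beta-lactamase reporter cells with liver microsomes plus NADPH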
Procedure, shortened: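 HLM-supplemented p53RE-bla reporter assay: 16 h compound exposure at 37 C, microsomes and NADPH each 0.5 mg/mL final, read by fluorescence intensity.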

[7] = p53 small molecule agonists, cell-based qHTS assay with rat liver microsomes (AID 1963578)
Procedure, shortened: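 Quantitative HTS of the Tox21 10K library: p53RE-bla cells, rat liver microsomes plus NADPH at 0.5 mg/mL final each, 16 h at 37 C, beta-lactamase fluorescence detection.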

[8] = p53 small molecule agonists, cell-based qHTS assay with human liver microsomes: qHTS cell viability counter screen (AID 1963579); also: nearly all actives have a fitted effect of over 45% in size
Procedure, shortened: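 Viability of p53RE-bla cells is measured as CellTiter-Glo luminescence following a 16 h, 37 C incubation with compound, liver microsomes from human donors and NADPH.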

[9] = p53 small molecule agonists, cell-based qHTS assay with rat liver microsomes: qHTS cell viability counter screen (AID 1963580); also: nearly all actives have a fitted effect of over 45% in size
Procedure, shortened: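 Viability is assessed in parallel with the p53 reporter read: HCT-116 p53RE-bla cells receive compounds plus rat microsomes and NADPH (0.5 mg/mL final apiece), incubate 16 h at 37 C, and then CellTiter-Glo luminescence is recorded.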

[10] = p53 small molecule agonists, cell-based qHTS assay: qHTS cell viability counter screen (AID 1963581); also: nearly all actives have a fitted effect of over 45% in size
Procedure, shortened: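 In the same plates used for the p53 bla reporter, HCT-116 cells given compounds for 16 h at 37 C received CellTiter-Glo; luminescence was recorded 30 min later at room temperature.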

[11] = target: 5-hydroxytryptamine receptor 2A (Homo sapiens) (UniProt P28223); assay: 5-hydroxytryptamine receptor 2A (HTR2A) small molecule antagonists, cell-based qHTS assay (AID 1963586); also: nearly all actives have a fitted effect of over 45% in size
Procedure, shortened: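 Antagonist-mode intracellular calcium assay: DOI (4 nM) added after 5 min compound pre-incubation at room temperature to dye-loaded HTR2A-CHO cells. Fluorescence followed for 3 min, sampled every second.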

[12] = target: 5-hydroxytryptamine receptor 2A (Homo sapiens) (UniProt P28223); assay: 5-hydroxytryptamine receptor 2A (HTR2A) small molecule agonists, cell-based qHTS assay (AID 1963587); also: nearly all actives have a fitted effect of over 30% in size
Procedure, shortened: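 CHO cells stably expressing human HTR2A, plated 18 h, loaded with calcium dye 1 h at 37 C. Agonist mode: compounds added and intracellular calcium fluorescence recorded kinetically for 2 min at 1 sec intervals.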

[13] = target: Muscarinic acetylcholine receptor M1 (Homo sapiens) (UniProt P11229); assay: Cholinergic receptor muscarinic 1 (CHRM1) small molecule antagonists, cell-based qHTS assay (AID 1963588); also: nearly all actives have a fitted effect of over 40% in size
Procedure, shortened: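 CHRM1-CHO calcium-flux assay, antagonist mode. Cells were seeded 18 h, dye-loaded 1 h at 37 C and given compound for 5 min at RT, then acetylcholine was added at 50nM. FDSS fluorescence was read 3 min; 15 concentrations, three runs.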

[14] = target: Muscarinic acetylcholine receptor M1 (Homo sapiens) (UniProt P11229); assay: Cholinergic receptor muscarinic 1 (CHRM1) small molecule agonists, cell-based qHTS assay (AID 1963589); also: nearly all actives have a fitted effect of over 35% in size
Procedure, shortened: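 Each compound was tested at 15 concentrations across three independent runs on dye-loaded CHO cells stably expressing human CHRM1, reading intracellular calcium fluorescence kinetically at 1 sec intervals.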

[15] = cAMP Responsive Elements (CRE) small molecule agonists, cell-based qHTS assay (AID 1963590)
Procedure, shortened: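 Cell line: CRE-bla HEK 293T; medium DMEM/10% dialyzed FBS/0.1 mM NEAA/1 mM pyruvate/25 mM HEPES; 3 h compound exposure; beta-lactamase FRET readout after 2 h substrate loading at RT.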

[16] = cAMP Responsive Elements (CRE) small molecule antagonists, cell-based qHTS assay (AID 1963591; active = well fitted inhibition curve with a large enough effect in the signal ratio in the repeat runs, not every such curve was filed as active; the % refers to the signal ratio)
Procedure, shortened: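 Inhibition of NKH477-driven (0.25 uM final) CRE-beta-lactamase signal in HEK293T cells, 3 h compound exposure at 37 °C, detected by FRET substrate fluorescence.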

[17] = target: Beta-2 adrenergic receptor (Homo sapiens) (UniProt P07550); assay: Adrenergic beta2 receptor (ADRB2) small molecule antagonists, cell-based qHTS assay (AID 1963592); also: series mostly up to about 92 µM; nearly all actives have a fitted effect of over 50% in size
Procedure, shortened: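 Cells (CHO, stable ADRB2 overexpression) incubated 18-20hr at 37C; compounds added from DMSO; agonist mix (1nM isoproterenol, 100uM IBMX, 25uM Ro-20-1724) added; 0.5hr RT; d2-cAMP and anti-cAMP-cryptate added; 1hr RT; 665/615 nm read.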

[18] = target: D(2) dopamine receptor (Homo sapiens) (UniProt P14416); assay: Dopamine D2 receptor (DRD2) small molecule agonists, cell-based qHTS assay (AID 1963594); also: nearly all actives have a fitted effect of over 35% in size
Procedure, shortened: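 HEK293 cells stably expressing human DRD2, pre-treated with PDE inhibitor Ro20-1724 (0.1 mM final) and compound 10 min at room temperature, then stimulated with NKH477 (200nM […]) for 30 min. cAMP read by HTRF (665/620 nm).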

[19] = target: D(2) dopamine receptor (Homo sapiens) (UniProt P14416); assay: Dopamine D2 receptor (DRD2) small molecule antagonists, cell-based qHTS assay (AID 1963595; active = well fitted inhibition curve with a large enough effect in the signal ratio in the repeat runs, with a control signal flat; the % refers to the signal ratio)
Procedure, shortened: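 Cells were plated and grown for 24 h at 37 °C. Ro20-1724 (0.1 mM final) went in first, then compound for 10 min. NKH477 (200 nM) with quinpirole (12 nM) followed for 30 min at RT, then HTRF detection reagents for 1 h.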

[20] = p53 small molecule agonists, cell-based qHTS assay (AID 1963582; active = well fitted activation curve with a large enough effect in the signal ratio in the repeat runs, not every such curve was filed as active; the % refers to the signal ratio)
Procedure, shortened: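 Compounds are pin-transferred in DMSO onto p53RE-bla cells and incubated 16 h at 37 C. The B/G FRET beta-lactamase substrate is then applied for 2 h at RT and fluorescence recorded.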

Measured: Potency

Sequence of D(2) dopamine receptor (Homo sapiens) (P14416 whole entry, looked up): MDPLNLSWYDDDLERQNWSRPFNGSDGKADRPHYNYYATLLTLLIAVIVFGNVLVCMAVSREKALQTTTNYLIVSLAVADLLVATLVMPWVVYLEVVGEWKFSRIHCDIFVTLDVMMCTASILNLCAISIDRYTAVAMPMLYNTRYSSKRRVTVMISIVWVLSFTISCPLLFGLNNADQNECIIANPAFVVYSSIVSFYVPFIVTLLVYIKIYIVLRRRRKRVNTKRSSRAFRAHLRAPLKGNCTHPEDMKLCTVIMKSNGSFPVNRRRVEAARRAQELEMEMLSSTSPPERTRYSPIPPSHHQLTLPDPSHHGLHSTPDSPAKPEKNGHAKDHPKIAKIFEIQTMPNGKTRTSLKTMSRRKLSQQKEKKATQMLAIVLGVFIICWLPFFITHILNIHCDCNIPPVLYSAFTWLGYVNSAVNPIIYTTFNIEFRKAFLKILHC
Sequence of Muscarinic acetylcholine receptor M1 (Homo sapiens) (P11229 whole entry, looked up): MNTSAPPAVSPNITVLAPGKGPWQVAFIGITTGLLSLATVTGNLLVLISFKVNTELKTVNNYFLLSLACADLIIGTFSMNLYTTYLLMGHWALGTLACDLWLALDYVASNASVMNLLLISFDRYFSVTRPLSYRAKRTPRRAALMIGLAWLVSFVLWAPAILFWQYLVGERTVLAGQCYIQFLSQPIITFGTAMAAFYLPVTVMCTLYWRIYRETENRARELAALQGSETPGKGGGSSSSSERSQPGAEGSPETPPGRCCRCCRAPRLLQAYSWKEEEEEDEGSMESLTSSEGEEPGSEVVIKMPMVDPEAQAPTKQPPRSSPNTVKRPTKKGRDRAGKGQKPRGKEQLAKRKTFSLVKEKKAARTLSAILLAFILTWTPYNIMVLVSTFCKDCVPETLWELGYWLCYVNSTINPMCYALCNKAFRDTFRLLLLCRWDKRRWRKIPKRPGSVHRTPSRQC
Sequence of Gonadotropin-releasing hormone receptor (Homo sapiens) (P30968 whole entry, looked up): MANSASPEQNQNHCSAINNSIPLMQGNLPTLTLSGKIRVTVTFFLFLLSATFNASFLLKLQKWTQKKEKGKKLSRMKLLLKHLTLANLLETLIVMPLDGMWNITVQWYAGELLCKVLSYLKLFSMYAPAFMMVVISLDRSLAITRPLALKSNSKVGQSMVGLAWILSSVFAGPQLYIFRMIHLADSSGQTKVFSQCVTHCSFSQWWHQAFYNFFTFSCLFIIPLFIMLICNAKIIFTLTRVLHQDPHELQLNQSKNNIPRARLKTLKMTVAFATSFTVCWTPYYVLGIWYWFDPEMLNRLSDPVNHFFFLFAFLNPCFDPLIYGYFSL
Sequence of 5-hydroxytryptamine receptor 2A (Homo sapiens) (P28223 whole entry, looked up): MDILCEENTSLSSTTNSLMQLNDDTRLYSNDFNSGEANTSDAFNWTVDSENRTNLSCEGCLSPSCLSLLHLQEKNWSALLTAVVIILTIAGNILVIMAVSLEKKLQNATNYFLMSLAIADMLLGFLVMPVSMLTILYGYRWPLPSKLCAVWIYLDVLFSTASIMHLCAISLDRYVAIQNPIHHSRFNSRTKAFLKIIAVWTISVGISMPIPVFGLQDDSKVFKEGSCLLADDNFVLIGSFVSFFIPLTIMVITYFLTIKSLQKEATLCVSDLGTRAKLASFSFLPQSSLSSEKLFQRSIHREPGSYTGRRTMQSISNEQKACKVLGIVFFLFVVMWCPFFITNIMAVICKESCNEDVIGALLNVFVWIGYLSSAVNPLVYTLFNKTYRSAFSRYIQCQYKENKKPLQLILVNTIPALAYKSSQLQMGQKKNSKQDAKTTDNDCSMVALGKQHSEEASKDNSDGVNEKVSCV
Sequence of Beta-2 adrenergic receptor (Homo sapiens) (P07550 whole entry, looked up): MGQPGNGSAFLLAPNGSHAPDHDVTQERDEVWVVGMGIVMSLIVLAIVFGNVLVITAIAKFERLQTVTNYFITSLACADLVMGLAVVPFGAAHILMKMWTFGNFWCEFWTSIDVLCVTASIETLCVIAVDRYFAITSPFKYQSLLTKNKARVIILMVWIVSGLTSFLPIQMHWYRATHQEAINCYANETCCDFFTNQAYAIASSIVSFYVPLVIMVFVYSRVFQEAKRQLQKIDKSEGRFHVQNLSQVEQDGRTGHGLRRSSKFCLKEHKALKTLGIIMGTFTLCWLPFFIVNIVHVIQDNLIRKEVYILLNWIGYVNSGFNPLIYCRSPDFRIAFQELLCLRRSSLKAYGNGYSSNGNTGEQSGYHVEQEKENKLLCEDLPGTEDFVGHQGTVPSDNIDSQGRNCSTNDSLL
Sequence of KiSS-1 receptor (Homo sapiens) (Q969F8 whole entry, looked up): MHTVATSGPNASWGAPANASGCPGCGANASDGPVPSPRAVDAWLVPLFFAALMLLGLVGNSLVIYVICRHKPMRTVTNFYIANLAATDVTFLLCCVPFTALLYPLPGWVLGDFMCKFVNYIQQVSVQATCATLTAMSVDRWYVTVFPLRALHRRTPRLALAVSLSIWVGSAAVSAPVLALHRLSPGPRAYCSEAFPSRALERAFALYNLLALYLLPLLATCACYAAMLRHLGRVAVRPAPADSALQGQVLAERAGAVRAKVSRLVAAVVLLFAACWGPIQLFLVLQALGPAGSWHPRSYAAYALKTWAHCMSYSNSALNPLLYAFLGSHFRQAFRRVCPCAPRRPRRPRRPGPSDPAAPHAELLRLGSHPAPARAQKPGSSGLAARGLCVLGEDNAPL

COC(=O)CCCC(=O)O
not listed: [20]
inactive: all other assays above

CC[C@H]1OC(=O)[C@H](C)[C@@H](O[C@H]2C[C@@](C)(OC)[C@@H](O)[C@H](C)O2)[C@H](C)[C@@H](O[C@@H]2O[C@H](C)C[C@H](N(C)C)[C@H]2O)[C@](C)(O)C[C@@H](C)C(=O)[C@H](C)[C@@H](O)[C@]1(C)O
not listed: [11] | [12] | [13] | [14] | [16] | [19]
inactive: all other assays above

COCCOC(=O)C1=C(C)NC(C)=C(C(=O)OC(C)C)C1c1cccc([N+](=O)[O-])c1 (stereo not given)
not listed: [11] | [12] | [13] | [14] | [15] | [16] | [19]
inactive: all other assays above

OCC(CBr)(CBr)CBr
not listed: [19] | [20]
inactive: all other assays above

COCCCN1CCC(NC(=O)c2cc(Cl)c(N)c3c2OCC3)CC1
not listed: [20]
inactive: all other assays above

Cc1ccc(C(=O)c2ccc(CC(=O)O)n2C)cc1
not listed: [11] | [12] | [13] | [14] | [15]
inactive: all other assays above

CCCCOc1ccc(OCCCN2CCOCC2)cc1
not listed: [11] | [12] | [13] | [14] | [16] | [18]
inactive: all other assays above

O=C1C(=O)c2ccccc2C(O)=C1C1CCC(c2ccc(Cl)cc2)CC1 (stereo not given)
active: [2] 13.3 µM
not listed: [19] | [20]
inactive: all other assays above
